Source: PubChem BioAssay (EPA / NIEHS)
Calls of active or inactive are those of the source. Rule for the calls: active = hit-call score of the fitted dose curve at least 0.9, where 1 is the maximum; inactive = score below 0.9.

These molecules were tested on Matrix Metallopeptidase 9 (MMP9), MMP9 (gene 4318) (assay: BSK_BE3C_MMP9: BioMAP Diversity Plus: BE3C Assay for Matrix Metallopeptidase 9 (MMP9) Biomarker Activity (AID 2284283)). Conditions: primary human bronchial epithelial cells.
Description: BSK_BE3C is a cell-based, multiplexed-readout assay that uses bronchial epithelial cell, a human lung primary cell, with measurements taken at 24 hours after chemical dosing in a 96-well plate.BSK_BE3C_MMP9 is an assay component measured in the BSK_BE3C assay. It measures MMP-9 antibody related to regulation of gene expression using ELISA technology.Data from the assay component BSK_BE3C_MMP9 was analyzed at the endpoint, BSK_BE3C_MMP9, in the positive analysis fitting direction relative to DMSO as the negative control and baseline of activity. Using a type of binding reporter, gain or loss-of-signal activity can be used to understand protein changes. To generalize the intended target to other relatable targets, this assay endpoint is annotated to the 'protease' intended target family, where the subfamily is 'matrix metalloproteinase'.
The levels of cell surface (or secreted, indicated by the prefix "s") biomarker endpoints were measured by ELISA. Overt cytotoxicity to cells in confluent adherent cultures (all systems other than the BT system) was assessed by measuring total protein levels using sulforhodamine B (SRB) staining in parallel cultures at the time of biomarker measurements, indicated as SRB endpoints. For proliferation assays for adherent cell types, individual cell types are cultured at sub-confluence and relative cell numbers quantified by SRB staining at time points optimized for each system (48 h: 3C and CASM3C systems; 72 h: BT and HDF3CGF systems; 96 h: SAg system). SRB was performed by staining cells with 0.1% SRB after fixation with 10% TCA and reading wells at 560 nm.Viability and proliferation of PBMC (T cells) was quantified by Alamar Blue reduction for the SAg and BT systems. For PBMC viability (referred to as PBMC Cytotoxicity within the assay endpoint names), cells were plated (75,000/well in a 96-well plate) and then chemical samples added for 1 h before addition of activators, SEB and TSST-1 (20 ng/mL final concentration each). Cells were incubated for 90 h. Then, Alamar Blue (20 uL/well) (Invitrogen, Cat DAL1100) was added for 6 h, and the plates were read with a fluorescence microplate reader at 546/580 nm (excitation/emission). For PBMC proliferation, cells were plated and activated as above but incubated for only 16 h prior to addition of Alamar Blue. Plates were read after 6 h.
With `O=S(=O)(O)CCC(F)(F)C(F)(F)C(F)(F)C(F)(F)C(F)(F)C(F)(F)F` the outcome was “inactive”.
With `FC(F)(F)COC(OCC(F)(F)F)OCC(F)(F)F` the outcome was “inactive”.
With `O=C(Cl)C(F)(F)C(F)(F)C(F)(F)C(=O)Cl` the outcome was “inactive”.
With `C[Si](C)(C)C(F)(F)C(F)(F)C(F)(F)F` the outcome was “inactive”.
With `NCC(F)(F)C(F)(F)C(F)(F)C(F)(F)F` the outcome was “inactive”.
In the case of `FC(F)(F)C(F)(F)C(F)(F)C(F)(F)C(F)(F)C(F)(F)I`, the outcome is reported as “inactive”.
With `FC(F)C(F)(F)COCC1CO1` (stereo not given) the outcome was “inactive”.
With `OCCC(F)(F)C(F)(F)C(F)(F)C(F)(F)F` the outcome was “inactive”.
In the case of `OC(O)(C(F)C(O)(O)C(F)(F)F)C(F)(F)F`, the outcome is reported as “inactive”.
`FC(F)=C(F)C(F)(F)C(F)(F)C(F)(F)C(F)(F)C(F)(F)C(F)(F)F` was tested, and the outcome was “inactive”.
